According to the supplement of paper PMC11732987, “Enantioselective OTUD7B fragment discovery through chemoproteomics screening and high-throughput optimisation” (Communications Chemistry, 2025):

Columns and labels:
Experiment in all cases: log2 ratio of Biotin-Ahx-Ub-VS probe labelling (fragment/DMSO); higher = less target engagement (more negative = stronger competition), active = hit call of the paper (q ≤ 0.05, log2 ratio ≤ -1)
Details in all cases: compound concentration: 200 uM; treatment time: 3 h
[1] = target: T1, USP19 (UniProt O94966)
T1 sequence (whole entry): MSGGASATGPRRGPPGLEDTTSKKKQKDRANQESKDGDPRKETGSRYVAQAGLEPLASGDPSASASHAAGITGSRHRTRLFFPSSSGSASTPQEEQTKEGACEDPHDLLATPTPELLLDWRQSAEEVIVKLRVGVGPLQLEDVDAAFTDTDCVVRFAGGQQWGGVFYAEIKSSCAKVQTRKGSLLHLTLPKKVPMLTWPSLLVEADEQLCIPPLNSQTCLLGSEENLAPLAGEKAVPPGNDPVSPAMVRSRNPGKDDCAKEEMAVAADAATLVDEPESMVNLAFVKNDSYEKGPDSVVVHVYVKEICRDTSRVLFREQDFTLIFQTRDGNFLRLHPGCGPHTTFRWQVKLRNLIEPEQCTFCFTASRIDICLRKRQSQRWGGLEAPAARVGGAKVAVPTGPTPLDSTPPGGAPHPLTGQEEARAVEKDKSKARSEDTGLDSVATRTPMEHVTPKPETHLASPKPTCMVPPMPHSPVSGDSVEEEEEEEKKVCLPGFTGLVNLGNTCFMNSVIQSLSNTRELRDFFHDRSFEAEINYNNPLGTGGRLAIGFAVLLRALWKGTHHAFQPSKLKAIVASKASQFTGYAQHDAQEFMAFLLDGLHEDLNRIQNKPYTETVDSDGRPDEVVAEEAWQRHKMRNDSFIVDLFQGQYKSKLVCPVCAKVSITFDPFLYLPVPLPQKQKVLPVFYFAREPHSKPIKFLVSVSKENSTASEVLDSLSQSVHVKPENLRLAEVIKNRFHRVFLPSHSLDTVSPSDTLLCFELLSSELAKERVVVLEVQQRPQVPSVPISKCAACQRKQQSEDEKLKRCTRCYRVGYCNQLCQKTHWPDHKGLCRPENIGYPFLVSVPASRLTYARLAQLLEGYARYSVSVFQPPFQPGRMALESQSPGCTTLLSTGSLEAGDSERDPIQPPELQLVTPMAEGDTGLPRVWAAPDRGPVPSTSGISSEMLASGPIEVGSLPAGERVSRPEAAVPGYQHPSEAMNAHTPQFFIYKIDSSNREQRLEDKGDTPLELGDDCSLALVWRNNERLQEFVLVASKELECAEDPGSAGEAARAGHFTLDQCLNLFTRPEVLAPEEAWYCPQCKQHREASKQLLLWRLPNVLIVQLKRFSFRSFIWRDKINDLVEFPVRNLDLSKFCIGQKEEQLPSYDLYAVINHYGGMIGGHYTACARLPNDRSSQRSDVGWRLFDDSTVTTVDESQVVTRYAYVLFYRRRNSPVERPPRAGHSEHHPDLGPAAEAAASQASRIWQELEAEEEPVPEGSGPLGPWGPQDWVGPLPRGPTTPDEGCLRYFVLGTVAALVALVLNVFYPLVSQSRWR
Outline: (§1)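 Average log2 ratios of fragment over vehicle were obtained by unpaired t-test from global-median-normalised Spectronaut label-free quantities. Proteins with ≥2 unique peptides were included. HEK293T lysate (495 µg per sample) was treated in triplicate with fragment at 200 µM or vehicle for 3 h, then with Biotin-Ahx-Ub-VS at 0.5 µM final for 1 h, and labelled DUBs were NeutrAvidin-enriched and run by diaPASEF LC-MS/MS.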

[2] = target: T2, USP22 (UniProt Q9UPT9)
T2 sequence (whole entry): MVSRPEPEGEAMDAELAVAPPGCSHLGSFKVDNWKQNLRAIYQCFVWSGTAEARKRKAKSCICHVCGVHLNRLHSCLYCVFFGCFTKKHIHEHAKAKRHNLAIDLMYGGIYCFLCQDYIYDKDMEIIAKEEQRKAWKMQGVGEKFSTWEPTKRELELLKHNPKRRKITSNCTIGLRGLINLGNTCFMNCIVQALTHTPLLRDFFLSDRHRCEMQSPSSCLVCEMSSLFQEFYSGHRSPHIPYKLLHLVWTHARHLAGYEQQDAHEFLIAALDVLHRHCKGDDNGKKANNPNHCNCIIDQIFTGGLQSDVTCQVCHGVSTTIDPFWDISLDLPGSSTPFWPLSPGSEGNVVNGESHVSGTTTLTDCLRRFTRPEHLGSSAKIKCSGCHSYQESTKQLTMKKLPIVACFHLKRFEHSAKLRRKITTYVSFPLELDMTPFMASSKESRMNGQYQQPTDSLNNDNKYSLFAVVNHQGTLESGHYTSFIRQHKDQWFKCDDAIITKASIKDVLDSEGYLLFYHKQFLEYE
Outline: as §1

[3] = target: USP24 (UniProt Q9UPU5)
Outline: as §1

[4] = target: T3, USP25 (UniProt Q9UHP3)
T3 sequence (whole entry): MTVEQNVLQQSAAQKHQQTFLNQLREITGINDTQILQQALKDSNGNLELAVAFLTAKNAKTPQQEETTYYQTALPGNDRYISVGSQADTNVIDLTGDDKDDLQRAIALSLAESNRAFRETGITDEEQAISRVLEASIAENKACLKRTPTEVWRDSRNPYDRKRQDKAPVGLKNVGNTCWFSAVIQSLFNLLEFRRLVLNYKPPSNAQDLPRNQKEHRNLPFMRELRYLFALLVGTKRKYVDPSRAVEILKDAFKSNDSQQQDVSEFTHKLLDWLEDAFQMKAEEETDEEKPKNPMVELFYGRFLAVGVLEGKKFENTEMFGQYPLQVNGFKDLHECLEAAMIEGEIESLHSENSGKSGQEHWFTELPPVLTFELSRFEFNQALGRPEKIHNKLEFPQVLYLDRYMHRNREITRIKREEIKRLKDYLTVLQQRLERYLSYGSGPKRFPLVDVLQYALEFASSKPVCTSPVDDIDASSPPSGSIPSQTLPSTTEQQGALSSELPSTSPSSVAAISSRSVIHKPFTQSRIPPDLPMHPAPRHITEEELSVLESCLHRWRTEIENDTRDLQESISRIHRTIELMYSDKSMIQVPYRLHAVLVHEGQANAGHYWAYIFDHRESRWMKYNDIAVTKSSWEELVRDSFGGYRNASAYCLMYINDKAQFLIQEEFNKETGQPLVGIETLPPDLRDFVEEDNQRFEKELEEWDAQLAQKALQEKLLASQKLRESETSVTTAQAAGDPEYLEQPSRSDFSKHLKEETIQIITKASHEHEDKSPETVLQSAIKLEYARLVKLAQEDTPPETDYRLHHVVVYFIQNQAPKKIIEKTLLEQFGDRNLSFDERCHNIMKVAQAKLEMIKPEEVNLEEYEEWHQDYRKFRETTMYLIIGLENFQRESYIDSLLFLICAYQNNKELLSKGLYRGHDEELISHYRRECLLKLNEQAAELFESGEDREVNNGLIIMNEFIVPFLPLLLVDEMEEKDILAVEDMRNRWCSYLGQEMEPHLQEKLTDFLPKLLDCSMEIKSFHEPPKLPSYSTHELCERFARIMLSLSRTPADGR
Outline: as §1

[5] = target: T4, USP28 (UniProt Q96RU2)
T4 sequence (whole entry): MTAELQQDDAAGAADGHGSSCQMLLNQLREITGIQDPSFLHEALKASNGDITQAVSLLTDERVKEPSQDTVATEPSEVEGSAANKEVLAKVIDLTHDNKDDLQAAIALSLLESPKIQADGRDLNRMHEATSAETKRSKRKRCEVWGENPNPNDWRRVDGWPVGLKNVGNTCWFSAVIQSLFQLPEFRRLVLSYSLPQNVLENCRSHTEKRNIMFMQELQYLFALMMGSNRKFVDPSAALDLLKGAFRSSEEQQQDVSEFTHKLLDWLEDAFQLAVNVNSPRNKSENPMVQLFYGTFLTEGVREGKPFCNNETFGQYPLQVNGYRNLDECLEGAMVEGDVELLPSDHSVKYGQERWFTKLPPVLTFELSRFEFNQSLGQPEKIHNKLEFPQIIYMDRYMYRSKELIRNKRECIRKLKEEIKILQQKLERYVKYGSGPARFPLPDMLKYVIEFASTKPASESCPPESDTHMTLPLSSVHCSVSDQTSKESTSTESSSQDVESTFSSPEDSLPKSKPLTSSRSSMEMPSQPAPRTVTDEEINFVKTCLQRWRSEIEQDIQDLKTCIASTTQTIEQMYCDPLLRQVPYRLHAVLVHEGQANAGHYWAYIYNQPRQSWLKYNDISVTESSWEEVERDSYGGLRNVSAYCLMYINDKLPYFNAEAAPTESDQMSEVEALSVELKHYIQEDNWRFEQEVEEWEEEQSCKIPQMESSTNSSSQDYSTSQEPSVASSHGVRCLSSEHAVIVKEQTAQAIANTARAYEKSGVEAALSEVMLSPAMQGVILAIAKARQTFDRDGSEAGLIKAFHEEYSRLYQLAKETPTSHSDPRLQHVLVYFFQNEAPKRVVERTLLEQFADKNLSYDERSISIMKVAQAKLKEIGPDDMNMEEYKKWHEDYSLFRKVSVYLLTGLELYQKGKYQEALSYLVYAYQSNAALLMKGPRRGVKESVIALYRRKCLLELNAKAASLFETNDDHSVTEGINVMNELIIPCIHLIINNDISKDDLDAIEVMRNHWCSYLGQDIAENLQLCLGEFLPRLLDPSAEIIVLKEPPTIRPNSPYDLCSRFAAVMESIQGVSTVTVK
Outline: as §1

Measured: log2 ratio of Biotin-Ahx-Ub-VS probe labelling

Chain of USP24 (Q9UPU5 whole entry): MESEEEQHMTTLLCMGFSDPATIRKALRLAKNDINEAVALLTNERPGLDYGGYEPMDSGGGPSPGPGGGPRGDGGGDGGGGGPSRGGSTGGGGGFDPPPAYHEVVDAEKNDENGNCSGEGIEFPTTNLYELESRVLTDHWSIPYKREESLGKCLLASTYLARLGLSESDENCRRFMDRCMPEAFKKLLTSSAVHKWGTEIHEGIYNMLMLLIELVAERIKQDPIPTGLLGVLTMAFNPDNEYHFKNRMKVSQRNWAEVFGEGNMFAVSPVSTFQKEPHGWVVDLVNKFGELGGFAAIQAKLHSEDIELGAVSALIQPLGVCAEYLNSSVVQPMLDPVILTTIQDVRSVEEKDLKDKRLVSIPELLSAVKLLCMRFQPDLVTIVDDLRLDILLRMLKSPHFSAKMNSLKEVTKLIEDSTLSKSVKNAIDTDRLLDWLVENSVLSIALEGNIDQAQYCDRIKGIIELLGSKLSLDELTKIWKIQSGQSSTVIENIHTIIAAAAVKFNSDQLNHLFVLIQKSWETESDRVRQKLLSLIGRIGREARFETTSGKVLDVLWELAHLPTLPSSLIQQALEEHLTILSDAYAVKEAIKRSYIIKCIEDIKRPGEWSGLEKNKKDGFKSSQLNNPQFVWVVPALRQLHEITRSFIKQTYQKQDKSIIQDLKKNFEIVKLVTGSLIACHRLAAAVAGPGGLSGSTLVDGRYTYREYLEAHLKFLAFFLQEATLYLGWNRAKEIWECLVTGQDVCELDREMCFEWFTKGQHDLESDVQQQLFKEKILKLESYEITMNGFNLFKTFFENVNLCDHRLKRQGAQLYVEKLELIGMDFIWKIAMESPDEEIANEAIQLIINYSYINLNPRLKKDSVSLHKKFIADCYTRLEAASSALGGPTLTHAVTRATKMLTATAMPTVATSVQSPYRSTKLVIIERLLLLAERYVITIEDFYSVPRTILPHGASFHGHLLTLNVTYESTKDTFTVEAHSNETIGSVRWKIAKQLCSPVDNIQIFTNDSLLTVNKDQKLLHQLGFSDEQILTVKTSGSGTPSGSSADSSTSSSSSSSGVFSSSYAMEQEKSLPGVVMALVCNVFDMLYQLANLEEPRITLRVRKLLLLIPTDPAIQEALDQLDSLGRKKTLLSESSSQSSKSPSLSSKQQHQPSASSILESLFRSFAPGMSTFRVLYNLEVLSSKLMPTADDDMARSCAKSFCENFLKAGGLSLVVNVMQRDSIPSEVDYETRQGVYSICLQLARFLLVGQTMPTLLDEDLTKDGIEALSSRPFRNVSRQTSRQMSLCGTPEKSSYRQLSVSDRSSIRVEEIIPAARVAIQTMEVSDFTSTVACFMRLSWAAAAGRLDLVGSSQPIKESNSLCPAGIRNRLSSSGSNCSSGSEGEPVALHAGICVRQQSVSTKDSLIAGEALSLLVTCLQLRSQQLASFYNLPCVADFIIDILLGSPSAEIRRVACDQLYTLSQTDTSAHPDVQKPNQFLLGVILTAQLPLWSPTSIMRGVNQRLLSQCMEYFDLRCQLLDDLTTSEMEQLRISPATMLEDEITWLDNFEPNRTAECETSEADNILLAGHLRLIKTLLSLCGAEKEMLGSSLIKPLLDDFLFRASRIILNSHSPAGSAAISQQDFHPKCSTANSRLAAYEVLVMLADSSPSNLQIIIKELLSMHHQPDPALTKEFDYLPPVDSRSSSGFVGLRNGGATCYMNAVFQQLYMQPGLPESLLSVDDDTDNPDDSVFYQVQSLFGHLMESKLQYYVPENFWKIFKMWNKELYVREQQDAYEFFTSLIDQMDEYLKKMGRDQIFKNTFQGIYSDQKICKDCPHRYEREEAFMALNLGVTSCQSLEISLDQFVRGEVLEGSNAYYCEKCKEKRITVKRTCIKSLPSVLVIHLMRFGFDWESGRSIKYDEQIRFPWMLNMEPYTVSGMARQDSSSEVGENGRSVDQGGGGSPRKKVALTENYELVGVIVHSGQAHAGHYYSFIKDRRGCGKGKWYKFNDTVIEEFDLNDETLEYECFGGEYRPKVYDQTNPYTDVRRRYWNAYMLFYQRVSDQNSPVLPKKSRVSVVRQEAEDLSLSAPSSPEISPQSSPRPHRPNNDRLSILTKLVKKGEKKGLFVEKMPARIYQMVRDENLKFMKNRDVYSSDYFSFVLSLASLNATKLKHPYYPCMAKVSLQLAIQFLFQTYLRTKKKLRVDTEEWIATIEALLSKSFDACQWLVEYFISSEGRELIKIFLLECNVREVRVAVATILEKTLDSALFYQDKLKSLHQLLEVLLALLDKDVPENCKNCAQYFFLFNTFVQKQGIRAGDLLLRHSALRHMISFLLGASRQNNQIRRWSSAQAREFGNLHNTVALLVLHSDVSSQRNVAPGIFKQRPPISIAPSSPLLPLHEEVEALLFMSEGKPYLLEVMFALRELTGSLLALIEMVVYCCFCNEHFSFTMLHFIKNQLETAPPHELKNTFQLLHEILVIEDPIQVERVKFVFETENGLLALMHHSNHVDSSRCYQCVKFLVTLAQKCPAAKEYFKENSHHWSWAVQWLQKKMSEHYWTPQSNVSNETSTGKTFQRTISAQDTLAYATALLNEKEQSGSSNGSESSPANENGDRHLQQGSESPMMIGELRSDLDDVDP

O=C(CCl)NCCc1ccc2c(c1)OCCO2
inactive: [1] -0.254 | [2] 0.0144 | [3] -0.665 | [4] -0.794 | [5] -0.745
